Test results taken from the supplement of paper PMC10849652.
The full data set covers some 7,900 targets. This sample favours those with a hit. About 0.6% of all pairs of compound and target were hits. Unmarked numbers belong to inactive results.

Experiments:
Assay in all cases: log2 fold change, soluble protein after heating vs DMSO (PISA); higher = thermal stabilisation; K562 cells, 10 uM, 30 min; active = over 0.2 and 3.5 SD of the protein, either way, in both replicates (recomputed)
[1] = compound: CS(=O)(=O)c1ccc(-c2cnc(N)c(C(=O)Nc3ccccc3)n2)cc1
In short: (§1)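 K562 cells at 2×10^6 cells/mL were given 10 μM compound for 30 min. Aliquots then went through 3 min of heating across 48°C-58°C, were pooled, and were extracted in PBS with 0.5% NP-40 at 4°C, and the supernatant after 21,000xg for 90 min was quantified by TMTpro 16plex LC-MS/MS with channel sums equalised. Thermal stability relative to control samples, from duplicates, is given as log2 fold change.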

crizotinib = compound: C[C@@H](Oc1cc(-c2cnn(C3CCNCC3)c2)cnc1N)c1c(Cl)ccc(F)c1Cl [crizotinib]
In short: as §1

[2] = compound: C[C@@H]1COCCN1C2=NC(=NC(=C2)C3(CC3)S(=O)(=O)C)C4=C5C=CNC5=CC=C4
In short: as §1

[3] = compound: C[C@H](C1=CC=C(C=C1)C(=O)NC2=C3C=CNC3=NC=C2)N
In short: as §1

duvelisib = compound: C[C@H](Nc1ncnc2nc[nH]c12)c1cc2cccc(Cl)c2c(=O)n1-c1ccccc1 [duvelisib]
In short: as §1

gandotinib = compound: Cc1cc(Nc2cc(CN3CCOCC3)c3nc(C)c(Cc4ccc(Cl)cc4F)n3n2)n[nH]1 [gandotinib]
In short: as §1

tozasertib = compound: Cc1cc(Nc2cc(N3CCN(C)CC3)nc(Sc3ccc(NC(=O)C4CC4)cc3)n2)n[nH]1 [tozasertib]
In short: as §1

[4] = compound: Cc1cc(SCc2sc(-c3ccc(C(F)(F)F)cc3)nc2C)ccc1OCC(=O)O
In short: as §1

doramapimod = compound: Cc1ccc(-n2nc(C(C)(C)C)cc2NC(=O)Nc2ccc(OCCN3CCOCC3)c3ccccc23)cc1 [doramapimod]
In short: as §1

ispinesib = compound: Cc1ccc(C(=O)N(CCCN)[C@@H](c2nc3cc(Cl)ccc3c(=O)n2Cc2ccccc2)C(C)C)cc1 [ispinesib]
In short: as §1

bafetinib = compound: Cc1ccc(NC(=O)c2ccc(CN3CC[C@H](N(C)C)C3)c(C(F)(F)F)c2)cc1Nc1nccc(-c2cncnc2)n1 [bafetinib]
In short: as §1

[5] = compound: Cc1cccc(CC(=O)N2CCc3c2ccc(-c2cn(C)c4ncnc(N)c24)c3F)n1
In short: as §1

nilotinib = compound: Cc1cn(-c2cc(NC(=O)c3ccc(C)c(Nc4nccc(-c5cccnc5)n4)c3)cc(C(F)(F)F)c2)cn1 [nilotinib]
In short: as §1

[6] = compound: Cc1nc(Nc2n[nH]c3c2CN(C(=O)N[C@H](CN(C)C)c2ccccc2)C3(C)C)c2sccc2n1
In short: as §1

dasatinib = compound: Cc1nc(Nc2ncc(C(=O)Nc3c(C)cccc3Cl)s2)cc(N2CCN(CCO)CC2)n1 [dasatinib]
In short: as §1

[7] = compound: Cc1ncc(-c2ccnc(Nc3ccc(S(C)(=O)=O)cc3)n2)n1C(C)C
In short: as §1

[8] = compound: Cn1cc(-c2ccc3c(c2)CCN3C(=O)Cc2cccc(C(F)(F)F)c2)c2c(N)ncnc21
In short: as §1

[9] = compound: Cn1cc(-c2ccc3nnc(C(F)(F)c4ccc5ncccc5c4)n3n2)cn1
In short: as §1

tipifarnib = compound: Cn1cncc1[C@@](N)(c1ccc(Cl)cc1)c1ccc2c(c1)c(-c1cccc(Cl)c1)cc(=O)n2C [tipifarnib]
In short: as §1

mubritinib = compound: FC(F)(F)c1ccc(/C=C/c2nc(COc3ccc(CCCCn4ccnn4)cc3)co2)cc1 [mubritinib]
In short: as §1

Chain of UniProt Q9UH99 (Q9UH99 whole entry, looked up): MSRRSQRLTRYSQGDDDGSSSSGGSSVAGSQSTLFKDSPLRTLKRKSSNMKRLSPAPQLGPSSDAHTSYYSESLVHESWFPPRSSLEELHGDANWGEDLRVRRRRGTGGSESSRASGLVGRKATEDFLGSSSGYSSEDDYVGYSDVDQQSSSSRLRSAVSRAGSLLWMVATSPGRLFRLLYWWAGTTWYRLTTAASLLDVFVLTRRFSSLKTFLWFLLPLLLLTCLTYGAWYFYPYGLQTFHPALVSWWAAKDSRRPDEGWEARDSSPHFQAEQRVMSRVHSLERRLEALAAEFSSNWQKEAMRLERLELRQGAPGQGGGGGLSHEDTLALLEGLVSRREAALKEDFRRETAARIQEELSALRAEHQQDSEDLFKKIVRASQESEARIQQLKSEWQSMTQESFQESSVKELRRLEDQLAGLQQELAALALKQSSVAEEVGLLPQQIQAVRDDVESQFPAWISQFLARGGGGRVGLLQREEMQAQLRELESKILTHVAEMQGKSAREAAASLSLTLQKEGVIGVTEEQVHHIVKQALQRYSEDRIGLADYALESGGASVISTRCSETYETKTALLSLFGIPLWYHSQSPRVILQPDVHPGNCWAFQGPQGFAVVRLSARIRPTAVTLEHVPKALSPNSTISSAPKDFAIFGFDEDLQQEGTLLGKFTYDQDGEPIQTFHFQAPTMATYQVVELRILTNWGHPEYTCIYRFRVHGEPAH
Chain of UniProt P35270 (P35270 whole entry, looked up): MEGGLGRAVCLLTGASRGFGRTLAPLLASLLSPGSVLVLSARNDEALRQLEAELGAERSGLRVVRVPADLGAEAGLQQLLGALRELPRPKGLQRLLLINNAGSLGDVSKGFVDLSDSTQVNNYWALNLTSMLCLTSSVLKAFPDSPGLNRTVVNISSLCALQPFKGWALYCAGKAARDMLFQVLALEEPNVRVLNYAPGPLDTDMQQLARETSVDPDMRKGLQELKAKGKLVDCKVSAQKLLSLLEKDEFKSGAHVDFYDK
Chain of UniProt P31641 (P31641 whole entry, looked up): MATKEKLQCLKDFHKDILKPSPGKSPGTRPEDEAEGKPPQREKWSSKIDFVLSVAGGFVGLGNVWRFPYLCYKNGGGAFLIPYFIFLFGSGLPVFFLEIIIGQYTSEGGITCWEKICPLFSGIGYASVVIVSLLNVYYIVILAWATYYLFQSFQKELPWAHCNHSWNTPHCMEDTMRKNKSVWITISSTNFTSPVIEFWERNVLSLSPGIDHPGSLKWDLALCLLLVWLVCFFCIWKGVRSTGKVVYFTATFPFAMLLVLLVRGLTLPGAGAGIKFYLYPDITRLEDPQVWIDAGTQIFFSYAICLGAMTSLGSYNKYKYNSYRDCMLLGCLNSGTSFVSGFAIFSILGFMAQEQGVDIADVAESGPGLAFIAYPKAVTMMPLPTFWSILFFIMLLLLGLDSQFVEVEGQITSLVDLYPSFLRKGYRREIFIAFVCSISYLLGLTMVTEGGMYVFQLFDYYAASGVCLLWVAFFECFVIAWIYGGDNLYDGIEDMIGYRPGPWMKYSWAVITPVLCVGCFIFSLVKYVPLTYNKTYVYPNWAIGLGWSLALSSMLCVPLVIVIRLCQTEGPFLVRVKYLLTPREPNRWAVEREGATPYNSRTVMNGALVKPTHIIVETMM
Chain of UniProt Q00059 (Q00059 whole entry, looked up): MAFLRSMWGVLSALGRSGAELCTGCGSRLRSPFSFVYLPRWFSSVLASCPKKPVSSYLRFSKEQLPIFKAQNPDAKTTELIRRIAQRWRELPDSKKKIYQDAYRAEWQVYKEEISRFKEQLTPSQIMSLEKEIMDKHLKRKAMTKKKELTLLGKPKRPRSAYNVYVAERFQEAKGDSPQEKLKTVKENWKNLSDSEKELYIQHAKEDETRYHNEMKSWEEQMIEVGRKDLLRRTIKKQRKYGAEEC
Chain of UniProt Q9Y5X3 (Q9Y5X3 whole entry, looked up): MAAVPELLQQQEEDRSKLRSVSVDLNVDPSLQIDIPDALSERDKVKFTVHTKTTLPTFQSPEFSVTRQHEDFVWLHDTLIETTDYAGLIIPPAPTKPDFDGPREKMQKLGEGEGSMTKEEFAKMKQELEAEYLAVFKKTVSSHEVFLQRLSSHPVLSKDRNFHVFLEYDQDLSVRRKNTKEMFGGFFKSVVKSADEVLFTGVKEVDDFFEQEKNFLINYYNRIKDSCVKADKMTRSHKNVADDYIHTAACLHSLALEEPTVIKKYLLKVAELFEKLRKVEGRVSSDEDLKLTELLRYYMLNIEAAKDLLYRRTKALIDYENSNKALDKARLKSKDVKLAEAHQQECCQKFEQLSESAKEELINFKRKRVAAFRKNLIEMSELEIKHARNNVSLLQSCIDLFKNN
Chain of UniProt Q5T5C0 (Q5T5C0 whole entry, looked up): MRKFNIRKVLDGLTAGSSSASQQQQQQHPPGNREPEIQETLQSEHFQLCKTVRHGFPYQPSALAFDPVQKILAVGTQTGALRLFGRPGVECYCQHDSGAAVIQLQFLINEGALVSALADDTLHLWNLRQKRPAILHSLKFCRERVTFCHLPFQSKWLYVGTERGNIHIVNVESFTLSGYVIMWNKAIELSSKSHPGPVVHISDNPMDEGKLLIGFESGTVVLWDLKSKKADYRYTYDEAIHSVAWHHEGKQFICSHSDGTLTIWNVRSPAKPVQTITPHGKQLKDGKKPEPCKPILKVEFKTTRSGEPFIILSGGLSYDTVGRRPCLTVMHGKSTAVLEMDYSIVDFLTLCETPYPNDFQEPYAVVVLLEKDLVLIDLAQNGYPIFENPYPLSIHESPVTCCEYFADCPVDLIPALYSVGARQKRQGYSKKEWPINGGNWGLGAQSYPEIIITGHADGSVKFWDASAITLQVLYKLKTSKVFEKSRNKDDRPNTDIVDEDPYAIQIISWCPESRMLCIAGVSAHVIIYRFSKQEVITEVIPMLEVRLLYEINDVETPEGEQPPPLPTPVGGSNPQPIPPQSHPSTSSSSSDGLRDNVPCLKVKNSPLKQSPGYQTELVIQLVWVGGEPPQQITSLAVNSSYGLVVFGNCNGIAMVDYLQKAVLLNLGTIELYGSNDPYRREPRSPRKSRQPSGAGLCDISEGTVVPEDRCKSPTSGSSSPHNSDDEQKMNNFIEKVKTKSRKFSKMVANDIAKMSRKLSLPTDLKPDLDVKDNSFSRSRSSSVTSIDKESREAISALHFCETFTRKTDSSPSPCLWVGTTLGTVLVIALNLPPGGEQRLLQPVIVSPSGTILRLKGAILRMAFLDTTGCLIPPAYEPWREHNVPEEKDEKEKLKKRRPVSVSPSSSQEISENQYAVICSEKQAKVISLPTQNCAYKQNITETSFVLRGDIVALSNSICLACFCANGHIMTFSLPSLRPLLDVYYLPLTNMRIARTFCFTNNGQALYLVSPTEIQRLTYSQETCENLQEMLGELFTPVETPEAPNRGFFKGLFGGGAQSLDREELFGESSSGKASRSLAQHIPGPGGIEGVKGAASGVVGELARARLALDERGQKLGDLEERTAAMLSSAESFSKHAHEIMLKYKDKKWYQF
Chain of UniProt Q4KMP7 (Q4KMP7 whole entry, looked up): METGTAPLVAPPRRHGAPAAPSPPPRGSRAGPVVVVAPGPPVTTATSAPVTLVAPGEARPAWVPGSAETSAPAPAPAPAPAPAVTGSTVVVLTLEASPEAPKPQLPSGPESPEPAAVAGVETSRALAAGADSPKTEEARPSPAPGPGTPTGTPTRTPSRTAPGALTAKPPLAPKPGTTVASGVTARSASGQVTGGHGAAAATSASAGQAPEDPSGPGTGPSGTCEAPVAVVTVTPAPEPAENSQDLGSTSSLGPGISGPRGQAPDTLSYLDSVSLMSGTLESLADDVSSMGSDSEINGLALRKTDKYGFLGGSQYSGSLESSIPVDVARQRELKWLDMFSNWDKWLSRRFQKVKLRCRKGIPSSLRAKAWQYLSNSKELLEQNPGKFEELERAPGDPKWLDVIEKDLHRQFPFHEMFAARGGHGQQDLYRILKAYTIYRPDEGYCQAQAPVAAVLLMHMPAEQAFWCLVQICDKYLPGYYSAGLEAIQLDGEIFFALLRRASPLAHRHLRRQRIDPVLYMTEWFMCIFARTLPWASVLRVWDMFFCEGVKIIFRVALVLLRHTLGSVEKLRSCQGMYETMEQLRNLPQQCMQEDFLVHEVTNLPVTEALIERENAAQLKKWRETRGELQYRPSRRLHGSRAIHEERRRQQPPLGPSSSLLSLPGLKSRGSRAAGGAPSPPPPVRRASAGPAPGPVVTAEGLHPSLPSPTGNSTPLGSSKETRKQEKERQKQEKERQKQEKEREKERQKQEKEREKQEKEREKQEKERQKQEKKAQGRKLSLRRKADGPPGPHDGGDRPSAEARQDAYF
Chain of UniProt Q08945 (Q08945 whole entry, looked up): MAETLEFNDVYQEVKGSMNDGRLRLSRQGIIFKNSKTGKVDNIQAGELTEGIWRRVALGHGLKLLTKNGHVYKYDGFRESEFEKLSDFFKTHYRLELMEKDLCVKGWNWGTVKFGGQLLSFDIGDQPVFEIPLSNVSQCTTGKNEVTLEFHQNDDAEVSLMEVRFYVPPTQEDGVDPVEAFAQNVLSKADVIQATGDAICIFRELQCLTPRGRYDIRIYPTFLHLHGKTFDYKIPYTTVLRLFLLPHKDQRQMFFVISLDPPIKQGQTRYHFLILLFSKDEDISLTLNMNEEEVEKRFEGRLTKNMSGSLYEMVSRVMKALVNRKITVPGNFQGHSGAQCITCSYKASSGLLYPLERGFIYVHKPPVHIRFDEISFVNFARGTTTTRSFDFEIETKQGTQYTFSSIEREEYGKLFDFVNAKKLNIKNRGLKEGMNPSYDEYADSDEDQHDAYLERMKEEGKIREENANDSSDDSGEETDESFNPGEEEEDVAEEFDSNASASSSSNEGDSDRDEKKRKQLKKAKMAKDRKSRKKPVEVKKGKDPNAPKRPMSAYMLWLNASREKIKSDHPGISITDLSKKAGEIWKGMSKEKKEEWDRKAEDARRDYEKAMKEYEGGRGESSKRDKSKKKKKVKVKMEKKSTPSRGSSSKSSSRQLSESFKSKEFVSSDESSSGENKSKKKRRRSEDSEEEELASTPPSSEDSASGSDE

Target | log2 fold change [1] | log2 fold change (crizotinib) | log2 fold change [2] | log2 fold change [3] | log2 fold change (duvelisib) | log2 fold change (gandotinib) | log2 fold change (tozasertib) | log2 fold change [4] | log2 fold change (doramapimod) | log2 fold change (ispinesib) | log2 fold change (bafetinib) | log2 fold change [5] | log2 fold change (nilotinib) | log2 fold change [6] | log2 fold change (dasatinib) | log2 fold change [7] | log2 fold change [8] | log2 fold change [9] | log2 fold change (tipifarnib) | log2 fold change (mubritinib)
SLC6A6 (UniProt P31641) | 0.021 | 0.04 | -0.026 | -0.021 | 0.06 | -0.049 | -0.091 | -0.042 | -0.063 | -0.028 | -0.001 | -0.018 | 0.064 | -0.015 | -0.069 | 0.068 | -0.011 | -0.006 | 0.002 | 0.024
SYF2 (UniProt O95926) | -0.147 | 0.206 | -0.031 | 0.157 | -0.039 | 0.11 | -0.113 | -0.078 | 0.022 | -0.079 | -0.198 | 0.021 | -0.017 | 0.25 | 0.119 | 0.308 | -0.193 | -0.021 | 0.027 | -0.002
SMPD4 isoform 4 (UniProt Q9NXE4) | -0.026 | -0.215 | 0.005 | 0.01 | 0.091 | -0.133 | -0.086 | 0.025 | 0.002 | -0.255 | -0.031 | 0.122 | -0.1 | -0.076 | -0.037 | 0.025 | 0.098 | 0.04 | -0.016 | 0.148
SNX11 (UniProt Q9Y5W9) | -0.062 | -0.76 (active) | -0.021 | 0.012 | -0.486 (active) | -0.378 | -0.001 | 0.14 | -0.017 | -0.536 (active) | -0.259 | 0.081 | -0.033 | -0.108 | -0.022 | -0.44 (active) | 0.077 | 0.002 | 0.178 | -0.015
TBC1D10B (UniProt Q4KMP7) | 0.012 | -0.04 | 0.013 | -0.153 | 0 | 0.046 | -0.022 | 0.092 | 0.021 | 0.083 | -0.01 | 0.022 | 0.013 | -0.09 | -0.064 | -0.149 | 0.07 | 0 | 0.039 | 0.013
SNX5 (UniProt Q9Y5X3) | -0.075 | -0.32 (active) | 0.022 | -0.014 | -0.145 | -0.138 | -0.071 | 0.036 | -0.019 | -0.236 | -0.154 | 0.11 | -0.078 | 0.006 | -0.169 | -0.314 | 0.05 | 0.001 | -0.027 | 0.082
SPR (UniProt P35270) | -0.006 | 0.125 | 0.058 | -0.059 | 0.109 | 0.288 | 0.154 | -0.025 | -0.05 | -0.103 | -0.062 | -0.102 | -0.04 | -0.012 | 0.467 (active) | -0.029 | 0.144 | 0.298 | 0.499 (active) | -0.083
TARS2 (UniProt Q9BW92) | 0.022 | 0.024 | 0.094 | -0.002 | 0.049 | -0.173 | 0.057 | 0.009 | 0.015 | -0.094 | -0.081 | 0.114 | -0.094 | -0.003 | -0.055 | 0 | 0.084 | 0.022 | -0.119 | 0.013
TAOK3 (UniProt Q9H2K8) | -0.051 | -0.03 | -0.008 | -0.13 | 0.014 | -0.08 | 0.011 | 0.057 | 0.023 | 0.01 | -0.066 | 0.012 | -0.05 | 0.03 | -0.048 | -0.048 | 0.025 | -0.009 | -0.026 | 0.018
TLK1 (UniProt Q9UKI8) | -0.058 | -0.008 | 0.101 | -0.028 | 0.019 | 0.145 | -0.004 | 0.028 | -0.023 | 0.026 | -0.071 | 0 | -0.073 | -0.399 (active) | -0.028 | 0.007 | 0.06 | 0.026 | 0.01 | 0.011
TAX1BP1 (UniProt Q86VP1) | -0.001 | -0.009 | -0.058 | 0.042 | 0.168 | 0.156 | 0.152 | 0.069 | 0.062 | -0.067 | 0.011 | -0.095 | -0.086 | 0.011 | -0.024 | 0.047 | -0.068 | 0.027 | 0.092 | 0.045
STXBP5 (UniProt Q5T5C0) | -0.021 | -0.024 | 0.006 | 0.047 | 0.066 | -0.029 | 0.017 | -0.002 | 0.026 | -0.058 | -0.032 | 0.017 | 0.003 | -0.025 | -0.06 | -0.003 | 0.021 | -0.026 | -0.049 | -0.021
SUN2 (UniProt Q9UH99) | -0.001 | -0.094 | 0.063 | 0.044 | -0.008 | 0.004 | -0.008 | 0.05 | 0.077 | -0.104 | -0.04 | 0.016 | -0.007 | -0.036 | 0.004 | -0.071 | -0.052 | -0.008 | 0.013 | -0.064
STK39 (UniProt Q9UEW8) | 0.109 | -0.174 | 0.028 | 0.061 | 0.007 | -0.038 | -0.049 | 0.048 | -0.027 | -0.038 | -0.09 | 0 | -0.076 | -0.028 | -0.108 | -0.016 | -0.008 | -0.032 | -0.031 | -0.083
TFAM (UniProt Q00059) | -0.071 | 0.058 | -0.153 | 0.117 | -0.04 | 0.176 | 0.036 | -0.034 | 0.022 | -0.117 | 0.034 | 0.013 | -0.025 | 0.023 | 0.077 | 0.003 | -0.048 | -0.038 | 0.039 | -0.068
SSRP1 (UniProt Q08945) | -0.024 | -0.018 | 0.144 | -0.088 | 0.029 | -0.029 | 0.087 | 0.072 | -0.027 | 0.048 | 0.007 | 0.015 | -0.025 | -0.175 | -0.059 | -0.075 | 0.03 | -0.033 | 0 | 0.009
